Structures are written as SMILES. Calls of active or inactive are those of the source. Calls come from the whole dose curve; as a rule, active = well fitted curve in the direction sought with a large enough effect; inactive = no such curve, though single readings can be large or run the other way.

Ubiquitin carboxyl-terminal hydrolase 2 (Homo sapiens), sequence (O75604 whole entry, looked up): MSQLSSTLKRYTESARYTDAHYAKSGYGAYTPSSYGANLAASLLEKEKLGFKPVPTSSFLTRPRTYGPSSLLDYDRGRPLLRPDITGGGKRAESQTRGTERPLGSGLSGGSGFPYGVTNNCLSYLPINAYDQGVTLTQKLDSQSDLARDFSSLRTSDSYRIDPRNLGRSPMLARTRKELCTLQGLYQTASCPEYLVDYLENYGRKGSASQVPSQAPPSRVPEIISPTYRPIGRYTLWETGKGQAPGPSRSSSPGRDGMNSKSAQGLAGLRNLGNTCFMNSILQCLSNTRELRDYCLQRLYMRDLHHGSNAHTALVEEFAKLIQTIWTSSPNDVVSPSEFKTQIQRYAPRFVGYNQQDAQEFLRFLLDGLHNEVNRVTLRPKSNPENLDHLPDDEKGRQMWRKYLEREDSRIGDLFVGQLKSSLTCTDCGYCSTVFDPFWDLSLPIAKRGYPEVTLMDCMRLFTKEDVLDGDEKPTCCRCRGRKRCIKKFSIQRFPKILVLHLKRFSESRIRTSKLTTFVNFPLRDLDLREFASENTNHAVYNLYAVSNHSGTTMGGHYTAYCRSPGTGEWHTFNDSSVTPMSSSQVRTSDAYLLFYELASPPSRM

This experiment addresses Ubiquitin carboxyl-terminal hydrolase 2 (Homo sapiens) (UniProt O75604). The experiment is described as follows: Confirmation Assay for Inhibitors of Ubiquitin-specific Protease USP2a Using CHOP2 as the Reporter: SAR. The conditions noted are these: USP2 core, Ub-CHOP2 reporter, fluorescence 485/531. An excerpt: Homeostasis of cellular proteins is maintained through a combination of synthesis and degradation. The pathway that accounts for the majority of protein degradation is the ubiquitin-proteasomal pathway. Ubiquitin (Ub) is highly conserved in all cells and the generation of a multi-Ub chain typically targets proteins for degradation by the proteasome. However, ubiquitination is highly reversible and dynamic. Deubiquitination, the reverse process, is catalyzed through the action of enzymes referred to as isopeptidases or deubiquitinating enzymes (DUBs). This group of enzymes is collectively responsible for maintaining adequate pools of free ubiquitin and regulating the ubiquitination status of cellular proteins. […] Thus, this coupled assay gives a fluorescent read-out at excitation/emission wavelengths of 485/531. […]
The assay buffer, prepared fresh at the day of the assay, contains 20mM Tris-HCl pH 8.0, 2mM CaCl2, 2mM beta-Mercaptoethanol, 0.05% CHAPS. […] Plates were read after 60min RT incubation on a ViewLux (Perkin Elmer) plate reader using the following wavelengths Ex 485nm /Em 531nm. […] Concentration-response curves were fitted to the normalized data and the concentration-response curves were then classified based on curve quality (r2), response magnitude and degree of measured activity. The time zero reading was used to flag fluorescence artifacts. […]
Regarding `Cc1ccc(S(=O)(=O)Nc2ccccc2C(=O)Nc2nc(-c3ccccc3)cs2)cc1`, the Potency is 11.3 µM (active). Turning to `Cc1ccc(S(=O)(=O)Nc2ccccc2C(=O)Nc2nc(-c3ccc(Cl)cc3)cs2)cc1`, the Potency is 5.65 µM (active).

(Values after PubChem BioAssay AID652174 (National Center for Advancing Translational Sciences (NCATS), 2013).)
